# Measured values as given in article PMC4336329 (PLoS ONE, 2015).
# Out of some 310,000 compounds screened, about 14,000 (4.5%) showed an effect of 50% or more. Effects have a minus sign here. The entries come from a sample that favours strong results as a whole.
# Target: human ether-à-go-go-related gene (hERG) potassium channel (human, UniProt Q12809)
# Assay: primary screen, population patch clamp on CHO cells stably expressing hERG; higher = less effect of the substance
# 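Further: peak tail current of the secondary pulse compared with the same well before compound.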
# Chain of human ether-à-go-go-related gene (hERG) potassium channel (Q12809 whole entry, looked up): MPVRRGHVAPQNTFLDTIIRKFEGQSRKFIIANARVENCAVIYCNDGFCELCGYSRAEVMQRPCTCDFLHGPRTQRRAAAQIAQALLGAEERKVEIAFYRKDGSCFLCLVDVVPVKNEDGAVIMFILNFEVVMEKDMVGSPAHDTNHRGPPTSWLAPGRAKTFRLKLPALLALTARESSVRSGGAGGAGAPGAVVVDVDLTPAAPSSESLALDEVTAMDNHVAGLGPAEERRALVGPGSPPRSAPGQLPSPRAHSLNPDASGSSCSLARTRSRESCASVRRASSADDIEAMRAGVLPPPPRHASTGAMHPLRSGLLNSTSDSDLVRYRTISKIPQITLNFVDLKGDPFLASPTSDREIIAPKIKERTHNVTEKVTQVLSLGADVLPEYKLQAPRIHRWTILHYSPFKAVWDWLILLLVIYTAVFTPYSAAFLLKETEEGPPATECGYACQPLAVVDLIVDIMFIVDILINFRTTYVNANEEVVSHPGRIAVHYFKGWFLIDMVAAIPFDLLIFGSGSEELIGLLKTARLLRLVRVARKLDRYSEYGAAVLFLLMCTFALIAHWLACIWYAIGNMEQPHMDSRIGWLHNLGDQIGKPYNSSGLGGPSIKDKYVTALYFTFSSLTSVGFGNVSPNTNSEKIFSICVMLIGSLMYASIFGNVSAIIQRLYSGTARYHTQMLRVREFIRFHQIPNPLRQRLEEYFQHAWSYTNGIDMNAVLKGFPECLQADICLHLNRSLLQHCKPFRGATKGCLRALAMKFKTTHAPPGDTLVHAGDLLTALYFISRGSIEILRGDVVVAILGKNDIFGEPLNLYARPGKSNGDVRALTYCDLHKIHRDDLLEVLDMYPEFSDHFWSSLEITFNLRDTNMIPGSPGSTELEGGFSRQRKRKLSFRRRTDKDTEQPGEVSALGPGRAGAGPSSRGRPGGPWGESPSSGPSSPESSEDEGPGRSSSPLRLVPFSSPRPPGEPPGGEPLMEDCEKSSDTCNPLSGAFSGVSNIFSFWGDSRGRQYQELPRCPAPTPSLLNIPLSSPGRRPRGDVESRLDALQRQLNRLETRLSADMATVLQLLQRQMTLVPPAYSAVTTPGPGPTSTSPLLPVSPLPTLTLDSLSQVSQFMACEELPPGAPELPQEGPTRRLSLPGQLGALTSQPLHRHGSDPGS
row,SMILES,"hERG current change (%, negative = inhibition) at 10uM"
1,CCN(CC)S(=O)(=O)c1ccc2c(c1)nc(SCC(N)=O)n2-c1ccc(OC)cc1,-77.7%
2,COc1ccccc1C(=O)NCCSCc1ccccc1Cl,-15.4%
3,COc1ccccc1NC(=O)CC1C(=O)Nc2c1c(=O)n(C)c(=O)n2C (stereo not drawn),4.88%
4,CCOc1ccc(C(=O)Nc2cc(S(=O)(=O)Nc3ccccc3Cl)ccc2N2CCOCC2)cc1,6.95%
5,CC(C)(C)c1cc(NC(=O)CSc2nnc(N)s2)n(-c2ccccc2)n1,-29.1%
6,CC(C)(C)c1cc[n+](C2=C([O-])c3ccccc3C(=O)/C2=N\S(=O)(=O)c2cccs2)cc1,-44%
7,Cc1ccc(OCc2n[nH]c(=S)n2C2CCCCC2)cc1,21%
8,Cc1ccc(CNc2nc(-c3cccnc3)nc3ccccc23)cc1,8.72%
9,CC(=O)N/C(=C\c1ccccc1)C(=O)OCc1ccc(F)cc1,-0.974%
10,COc1ccccc1N1CCN(C(=O)c2cc(=O)c3ccc(C)cc3o2)CC1,-20.7%
11,Cc1ccc(SCC(=O)N2CCOCC2)cc1,4.71%
12,Cc1cccc(CN(C(=S)Nc2c(C)cccc2C)c2cccnc2)c1,-9.13%
13,CSc1ccccc1NC(=O)Cc1ccc(Br)cc1,-10.2%
14,COC(=O)C[C@](O)(CCCC(C)(C)O)C(=O)O[C@@H]1C(OC)=C[C@]23CCCN2CCc2cc4c(cc2[C@H]13)OCO4,10.4%
15,O=C(c1cc([N+](=O)[O-])ccc1N1CCOCC1)N1CCN(c2ccc([N+](=O)[O-])cc2)CC1,-79.8%
16,Cc1cccc(OCc2n[nH]c(=S)n2-c2ccccc2)c1,10.1%
17,O=C(Nc1ccccc1Cl)c1cc(S(=O)(=O)N2CCCCC2)ccc1N1CCOCC1,-39.7%
18,CCOC(=O)c1c(NC(=O)CSc2nccn2C)sc(C(=O)NC)c1C,-11.5%
19,CCn1c(O)c(/C(C)=N/N2CCCCC2c2cccnc2)c(=O)[nH]c1=S (stereo not drawn),-55.2%
20,COc1ccc(C(=O)NCc2ccccc2OC)c(OC)c1,-11.6%
21,O=C(NCCCN1CCCC1)Nc1ccccc1[N+](=O)[O-],18.1%
22,CN(Cc1nc2ccccc2s1)C(=O)c1ccc(F)cc1,-61%
23,CCCNC(=S)Nc1ccc(Cl)cc1C,1.16%

row,SMILES,"hERG current change (%, negative = inhibition) at 10uM"
1,Cc1ccc(NC(=O)CCN2CCN(C/C=C/c3ccccc3)CC2)cc1C.Cl,-71.8%
2,COCCCn1cc(C(=O)c2cc(OC)ccc2OCC(=O)Nc2cc(C)on2)cc(C#N)c1=O,-53%
3,Cc1ccc(-c2cc(C(=O)NCCCN3CCOCC3)no2)cc1,-30.8%
4,Cl.N[C@@H]1C[C@H]1c1ccccc1,14%
5,CCOc1ccc(-n2c(SCC(N)=O)nnc2-c2ccco2)cc1,-1.15%
6,CCCc1cc(=O)[nH]c(SC(C)C(=O)Nc2ccc3c(c2)OCCO3)n1 (stereo not drawn),-7.38%
7,CC(C(=O)Nc1cccc(S(=O)(=O)N2CCOCC2)c1)N1CCN(c2ccc(F)cc2)CC1 (stereo not drawn),-40.3%
8,Cc1ccc(CN2[C@@H](CC(C)C)COCCS2(=O)=O)cc1,-2.46%
9,O=C(NCC1CCOCC1)c1ccc2nc(Cc3cccc(Cl)c3)oc2c1,-12.8%
10,Cc1ccc(S(=O)(=O)c2cc3c(=O)n4ccccc4nc3n(Cc3ccco3)c2=N)cc1,-11.2%
11,CC(=O)Nc1ccc(S(=O)(=O)N2CCC(C(=O)NCc3ccco3)CC2)cc1,0.324%
12,CC(NC(=O)c1cc([N+](=O)[O-])cc([N+](=O)[O-])c1)c1ccc(-n2ccnc2)cc1 (stereo not drawn),-73.5%
13,CS/C(=N\S(=O)(=O)c1ccccc1)c1ccccc1,0.781%
14,CCOC(=O)C(C)Sc1nnc(Cc2cc(=O)[nH]c(=O)[nH]2)n1-c1ccc(Cl)cc1 (stereo not drawn),2.15%
15,c1ccc(CN2CCN(c3nc(-c4ccccc4)nc4ccccc34)CC2)cc1,8.72%
16,CC(C)Oc1ccc(CNC(=O)CC(c2ccccc2)c2cc(Cl)ccc2O)cc1 (stereo not drawn),11.8%
17,COc1ccccc1NC(=O)Cn1cnc2c(cnn2-c2ccc(C)c(C)c2)c1=O,12.1%
18,CCCN1Cc2cccc(C(=O)Nc3ccc(CC)cc3)c2C1=O,8.1%
19,COc1ccc(C(=O)N2CCN(CCNC(=O)C(=O)Nc3ccc(F)cc3)CC2)cc1OC,-61.5%
20,COC(=O)C1CCN(c2ccc([N+](=O)[O-])cc2[N+](=O)[O-])CC1,-0.88%
21,CC(C)Cc1nnc(NC(=O)CCC(=O)N2CCC(C)CC2)s1,0.442%
22,O=C(c1ccco1)N1CCN(Cc2cc(=O)c(OCc3cccc(F)c3)co2)CC1,-76.4%
23,COC(=O)C1=C(C(=O)OC)[C@@H]2N(C)c3ccccc3[C@@]23C[C@@H](C(=O)OC)N(C(=O)c2cccs2)C3=N1,-10.1%

row,SMILES,"hERG current change (%, negative = inhibition) at 10uM"
1,CCOc1c(C)cc2[nH]c(CCC(=O)O)nc2c1C.Cl,-0.00982%
2,CCC1CCCCN1Cc1ccc(CNS(=O)(=O)c2ccc3c(c2)oc(=O)n3C)o1 (stereo not drawn),-19.3%
3,CC(=O)c1c(COC(=O)c2cccc(C)c2)nc2ccccc2[n+]1[O-],-1.95%
4,CC(=O)c1cccc(NC(=O)N2CCC(c3ccc(C)cc3)C2)c1 (stereo not drawn),-13.8%
5,Cc1cccc(N2CCN(C(=O)c3cc(S(=O)(=O)N(C)C)ccc3N3CCCC3)CC2)c1C,-12.3%
6,CCOC(=O)C1=C(C)NC(C)=C(C(=O)OCC)C1C(=O)OCC(=O)N1CCc2ccccc21,-1.82%
7,Cc1ccc(C)c(SCC(=O)Nc2oc(C)c3c(C)n[nH]c(=O)c23)c1,-52.4%
8,OC(COc1cccc(OCC(O)CN2CCCC2)c1)CN1CCCC1 (stereo not drawn),-2.86%
9,COc1ccccc1N1CCN(CCCCOc2ccc(C)cc2C)CC1.O=C(O)C(=O)O,-50.3%
10,CC(=O)c1ccc(OCC(=O)N(C2CCCCC2)C2CCS(=O)(=O)C2)cc1 (stereo not drawn),-2.18%
11,COc1cc2c(cc1OC)C(COc1ccc([N+](=O)[O-])cc1)NCC2 (stereo not drawn),-76.6%
12,CCOc1ccc(NC(=O)NCc2ccc3c(c2)OCO3)cc1,9.08%
13,O=C(COC(=O)Cc1ccccc1)Nc1cc(S(=O)(=O)N2CCCCC2)ccc1Cl,-81.8%
14,Cc1cc(NC(=O)NC(=O)c2ccccc2F)no1,13.7%
15,CCn1c(C)nc2cc(C(=O)N/N=C/c3ccccc3C)ccc21,-12.8%
16,C=CCOc1c(CNc2ccc(S(N)(=O)=O)cc2)cccc1OC,2.97%
17,CC(C)(C)NC(=O)/C=C/c1cccc(C(F)(F)F)c1,-8.66%
18,O=C(/C=C/Nc1ccc(S(=O)(=O)Nc2ncccn2)cc1)c1cccs1,4.26%
19,CCCCCOP(=O)(OCCCCC)C1(NS(=O)(=O)c2ccccc2)C=CC(=O)c2ccccc21 (stereo not drawn),9.76%
20,Cc1cc(N)n(Cc2cccs2)n1,-2.95%
21,CCOC(=O)CN1CC23C=CC(O2)C(C(=O)Nc2ccc4c(c2)OCO4)C3C1=O (stereo not drawn),4.95%
22,O=C(Cc1ccc(NC2=NC3CS(=O)(=O)CC3S2)cc1)NCCc1ccccc1 (stereo not drawn),6.22%
23,COc1ccc(CN2CCN(CC(O)Cn3c4ccccc4c4ccccc43)CC2)cc1 (stereo not drawn),-75.2%

row,SMILES,"hERG current change (%, negative = inhibition) at 10uM"
1,Cl.OC(CN1C2=NCCCN2c2ccccc21)c1ccc(Cl)cc1 (stereo not drawn),-75.9%
2,CCN1CCN(C(=S)c2ccc(-c3ccccc3)cc2)CC1,-15.4%
3,CCOC(=O)C1CCCN(CCC(=O)Nc2ccc3c(c2)CCC3)C1 (stereo not drawn),-50.4%
4,CCc1cc2c(=O)n(Cc3ccco3)c(SCC(=O)N(C)C3CCS(=O)(=O)C3)nc2s1 (stereo not drawn),-79.1%
5,O=C(/C=C/c1ccccc1Cl)NCCCn1ccnc1,-17%
6,Nc1ccc(S(=O)(=O)Nc2ccc(C(=O)c3ccccc3)cc2)cc1,-2.92%
7,C=CCSc1nc2ccsc2c(=O)n1-c1cccnc1,-8.97%
8,COc1ccc(C2c3[nH]c4ccccc4c3CCN2CCCn2cccn2)cc1C (stereo not drawn),-38.9%
9,CSc1oc(-c2ccc(F)cc2)nc1S(=O)(=O)c1ccc(F)cc1,3.51%
10,CCOC(=O)Nc1cccc2ccccc12,1.14%
11,CN(CC(O)COc1ccccc1F)C1CCCCC1.Cl (stereo not drawn),2.08%
12,Nc1c(C(=O)NC23CC4CC(CC(C4)C2)C3)sc2nc3c(c(C(F)(F)F)c12)CCC3,0.00528%
13,O=C1N=C(N2CCOCC2)S/C1=C\c1ccc(-c2ccccc2Cl)o1,-15.3%
14,COc1ccc(-n2c(SCC(=O)Nc3nccs3)nnc2-c2ccoc2C)cc1,-80%
15,CCOc1cc(-c2sc(Nc3cc(C)ccc3OC)n[n+]2-c2ccccc2)ccc1OC.[Cl-],-68.7%
16,CCc1nnc(SCc2cn3c(C)cc(C)nc3n2)n1N,13.5%
17,Cc1ccc(S(=O)(=O)N2CCC(N3CCC(C)CC3)CC2)cc1,-29.1%
18,O=C(CSc1ccc(-c2cccnc2)nn1)N1CCCCCC1,23.2%
19,COc1cccc(CNC(=S)Nc2cc(C)cc(C)c2)c1,6.62%
20,CCC(=O)Nc1ccc(OCc2nc3ccccc3s2)cc1,21.1%
21,O=C(O)CC(NC(=O)c1ccco1)c1ccco1 (stereo not drawn),17.4%
